NCOA1 inh: inhibits human SRC1 coactivator. inhibition, % at 3.6 µM. Q15788. HEK293 GAL4-SRC1 luciferase reporter, luminescence. 360,000 compounds, 0.12% hits;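 active = inhibition above the campaign mean plus 3 SD, with each screening campaign given its own cutoff, cut at about 60% in these data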;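 also: 0% = DMSO treated cells and 100% = gossypol at 36 µM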
SRC2 inh: inhibits human steroid receptor coactivator 2. HEK293 GAL4-SRC2 luciferase reporter, luminescence. 370,000 compounds, 0.17% hits. inhibition, % at 9 µM. Q15596;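 active = inhibition above the mean inhibition of all tested compounds plus 3 SD, set per campaign, cut at about 52% in these data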;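 also: 0% = DMSO treated cells and 100% = cells given Gossypol at 36 µM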
LMP1 NFkB inh: inhibitors of Epstein-Barr LMP1-induced NF-kappaB reporter. inhibition, % at 12.5 µM. LMP1-induced NF-kappaB luciferase reporter cells, luminescence. 350,000 compounds, 0.69% hits; in the data active = inhibition above about 41%;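 also: 0% = neutral control wells and 100% = reference inhibitor control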
SRC3 inh: human NCOA3 inhibition; Q9Y6Q9; HEK293 GAL4-SRC3 luciferase reporter, luminescence; inhibition, % at 3.6 µM; 360,000 compounds, 0.17% hits;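 active = inhibition above a per-campaign cutoff, the mean of all compounds plus 3 SD, cut at about 60% in these data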;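 also: 0% = DMSO-treated cells and 100% = gossypol-treated cells at 36 µM; higher means less SRC3-driven luciferase light from the GAL4 reporter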
NR5A2 inv ag: suppresses constitutive activity of human LRH-1; 360,000 compounds, 0.13% hits; HEK293T StAR-luciferase reporter, LRH-1 transfected, 24 h; inhibition, % at 3.6 µM;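 active = inhibition above the mean inhibition of all tested compounds plus 3 SD, cut at about 73% in these data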;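 also: 0% = DMSO wells and 100% = reporter-only cells lacking LRH-1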
* marks the source's active call; other numbers are inactive results; . = no result given; ! = not confirmed by another sample. The list is not random: actives were taken first. Their share in the collection is about 0.78%.

SMILES | NCOA1 inh | SRC2 inh | LMP1 NFkB inh | SRC3 inh | NR5A2 inv ag
CCC1(OC(=O)CN)C(=O)OCc2c1cc1n(c2=O)Cc2cc3ccccc3nc2-1 (stereo unspecified) | 27 | . | 81* | 69* | 87*
CC(=O)C1CCC2(O)C3CCC4=CC(=O)CCC4(C)C3CCC12C (stereo unspecified) | 2 | 1 | 3 | -4 | 16
CC(=O)OC(C)(C)/C=C/C(=O)[C@](C)(O)[C@H]1[C@H](O)C[C@@]2(C)[C@@H]3CC=C4[C@H](C[C@H](O)C(=O)C4(C)C)[C@]3(C)C(=O)C[C@]12C | 16 | . | 51* | 50 | 49
COC(=O)C1=C(c2ccc(F)cc2OCc2ccccc2)C[C@@H]2CC[C@H]1N2C(=O)NCc1cccc(C(F)(F)F)c1 | 2 | 2 | 4 | 21 | -12
Clc1cc(Cl)cc(CN2Cc3cc(Br)ccc3-n3nncc3C2)c1 | . | -11 | . | . | .
CC(=O)OC(C)(C)/C=C/C(=O)C(C)(O)C1[C@H](O)C[C@@]2(C)C3CC=C4C(CC[C@@H](O)C4(C)C)[C@]3(CO)C(=O)C[C@]12C (stereo partly specified) | 5 | 43 | 30 | 27 | 20
NC(=S)c1cn(C2OC(CO)C(O)C2O)c2ncnc(N)c12 (stereo unspecified) | 89* | 71* | 4 | 88* | 94*
C[C@@H]1O[C@@H](O[C@H]2C[C@@H](O)[C@]3(CO)[C@H]4[C@H](O)C[C@]5(C)[C@@H](C6COC(=O)C6)CC[C@]5(O)[C@@H]4CC[C@]3(O)C2)[C@H](O)[C@H](O)[C@H]1O (stereo partly specified) | 69* | 19 | 55* | 57 | 99*
CC1OC(OC2CC(O)C3(CO)C4C(O)CC5(C)C(C6=CC(=O)OC6)CCC5(O)C4CCC3(O)C2)C(O)C(O)C1O (stereo unspecified) | 90* | 73* | 80* | 92* | 103*
C[C@@H]1C[C@@H]([C@H](O)CC2CC(=O)NC(=O)C2)C(=O)[C@@H](C)C1 | 93* | 70* | 79* | 93* | 103*
COc1ccc(C(=O)N/N=C/C23CC[C@@H](O)CC2(O)CC[C@@H]2[C@@H]3CCC3(C)C(C4=CC(=O)OC4)CCC23O)cc1 (stereo partly specified) | 6 | -53 | -9 | 18 | 10
O=C(NN=Cc1ccc(N(CCCl)CCCl)cc1)c1cc(=O)[nH]c(=O)[nH]1 | -1 | -15 | 39 | -2 | 23
CC(=O)OC1(C)CC(C)C(=O)C(C(O)CC2CC(=O)NC(=O)C2)C1 (stereo unspecified) | 96* | 65* | 89* | 95* | 103*
CCC(C)C1NC(=O)C(NC(=O)C(CC(C)C)N(C)C(=O)C2CCCN2C(=O)C(C)O)C(C)OC(=O)C(Cc2ccc(OC)cc2)N(C)C(=O)C2CCCN2C(=O)C(CC(C)C)NC(=O)[C@H](C)C(=O)[C@H](C(C)C)OC(=O)CC1O (stereo partly specified) | 95* | 78* | 93* | 94* | 97*
CN(C)[C@@H]1C(=O)C(C(N)=O)=C(O)[C@@]2(O)C(=O)C3=C(O)c4c(O)cccc4[C@@](C)(O)C3C[C@@H]12 (stereo partly specified) | -4 | -2 | -2 | 0 | -3
CS(=O)(=O)N1Cc2cc(Br)ccc2-n2nncc2C1 | . | 13 | . | . | .
COC(=O)C1C(OC(=O)c2ccccc2)CC2CCC1[N+]2(C)C (stereo unspecified) | . | 0 | . | . | .
O=C1CC2OCC=C3CN4CCC56c7ccccc7N1C5C2C3CC46O (stereo unspecified) | -5 | 9 | . | 10 | 13
COC1C(C)OC(OC2CC(C)(O)Cc3cc4c(c(O)c32)C(=O)c2c(O)cc3c(c2C4=O)OC2OC3(C)C(O)C(N(C)C)C2O)C(OC)C1(C)OC (stereo unspecified) | 42 | 4 | 85* | 47 | 27
CC(C)c1ccc(NC(=O)CSc2nnc(OC(=O)N(C)C)n2C2CC2)cc1 | 4 | -26 | 2 | -17 | -3
CC(O)C1C=CC=CC(=O)OC2CC3OC4C5OC5(C)CCC4(COC(=O)C4OC4(C)C(O)CO1)C2(C)C31CO1 (stereo unspecified) | 95* | 74* | 84* | 94* | 99*
CN1C(=O)NC(=O)C(N=Nc2ccc(Cl)cc2)C1=O (stereo unspecified) | -34 | -50 | -3 | -43 | -38
N#CCC[C@H]1CC[C@]2(CCCN(Cc3ccccn3)C2)O1 | . | -4 | . | . | .
CCCc1nc2ccc(Br)cc2c(=O)n1-c1ccc([N+](=O)[O-])c(C(F)(F)F)c1 | 35 | 6 | 44* | 64* | 6
CCc1nc2ccc(Br)cc2c(=O)n1-c1ccccc1C(F)(F)F | 6 | 12 | -1 | 1 | 9
SMILES | NCOA1 inh | SRC2 inh | LMP1 NFkB inh | SRC3 inh | NR5A2 inv ag
CC12Cc3cn[nH]c3C=C1CCC1C2CCC2(C)C1CCC2(C)O (stereo unspecified) | 14 | -12 | -2 | -11 | 9
COC(/C(C)=C/C=C/C(C)=C/c1coc(C)n1)C(C)C1CC(O)C2(C)OC2C=CC(C)C2CC(CC(=O)O2)CC2OC2C(=O)O1 (stereo unspecified) | -1 | -8 | -3 | 12 | -4
O=C(O)c1cc2ccccc2n1C1CCN(Cc2ccccc2)CC1 | . | -6 | . | . | .
N#CC(C#N)=NNc1ccc(-n2ccc(C(F)(F)F)n2)cc1 | 32 | 0 | 60* | 45 | 30
C=C(CO)CC1CC(O)[C@]2(C)OC3CC4OC5C[C@]6(C)O[C@]7(C)CCC8OC9C[C@]%10(C)OC%11C(C)=CC(=O)OC%11CC%10OC9C[C@@H](C)C8OC7CC6O[C@]5(C)C/C=C\C4OC3CC2O1 (stereo partly specified) | -5 | -3 | 3 | -3 | -19
N#Cc1ccc(NC(=O)CN2CCN(C(=O)c3cccs3)CC2)cc1Cl | -6 | 13 | -1 | 5 | 13
CC[C@H]1CN2CCC1C[C@H]2[C@H](O)c1ccnc2ccc(OC)cc12 (stereo partly specified) | 4 | -8 | 69* | -13 | -11
C[C@]12CC[C@H](O)CC1=CCC1C2CC[C@]2(C)C(=O)[C@H](Br)CC12 (stereo partly specified) | -1 | -4 | 10 | -8 | 11
CN1C2CCC1C(C(=O)O)C(OC(=O)c1ccccc1)C2 (stereo unspecified) | -68 | 7 | -4 | 9 | 12
CCC(C)NC(=O)CCC(=O)OC1O[C@H]2OC3(C)CC[C@H]4[C@H](C)CCC(C1C)C24OO3 (stereo partly specified) | 62* | 10 | -18 | 77* | 91*
CCOc1ccc(-c2cc(C)[n+](CCc3ccc(OC)c(OC)c3)c(-c3ccc(OCC)cc3)c2)cc1 | 56 | -20 | 10 | 63* | 57
Cc1nn(Cc2ccc(Cl)cc2Cl)c(Cl)c1C(=O)O | 2 | -4 | -2 | -1 | 3
CCOC(=O)[C@]12Cc3cc(C)ccc3[C@H]1N(C1CCCCC1)C(=O)c1cc(OC)ccc12 | . | 19 | . | . | 94*
CC1=CC2OC3CC4OC(=O)C=CC=CC(C(C)O)OCC(O)C(C)CC(=O)OCC2(CC1O)C4(C)C31CO1 (stereo unspecified) | 95* | 71* | 84* | 94* | 99*
CN(C)c1ccc(/C=C/c2cc[n+](C)c3ccccc23)cc1 | 68*! | -80 | 42*! | 67*! | 86*
CC(C)C(NC(=O)OCc1ccccc1)P(=O)(Oc1ccccc1)Oc1ccccc1 (stereo unspecified) | . | 18 | . | . | .
CN(C)[C@@H]1C(=O)C(C(N)=O)=C(O)[C@@]2(O)C(=O)C3=C(O)c4c(O)cccc4[C@@](C)(O)[C@H]3[C@H](O)[C@@H]12 | 0 | 11 | 90*! | -15 | 4
N#Cc1ncc(N=Cc2ccc(N(CCCl)CCCl)cc2)s1 | -9 | 7 | 59* | 3 | 12
O=C(CN1C(=O)[C@@H](Cc2c[nH]c3ccccc23)N=C(c2ccccc2)c2ccccc21)NC1CCCCC1 | . | -16 | . | . | .

From PubChem
